VP16 counter = counter-screen for ROR gamma inhibitors: Gal4-VP16 reporter; Drosophila S2 Gal4-VP16 UAS-luciferase, luminescence, 20 h; Potency, µM (titrated, usually from 53.6 µM), hits mostly inhibitors; hit rate 3.5% among 310,000; AID 2546;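 note: Gal4-VP16 expression switched on by copper sulfate through the metallothionein promoter; nearly all actives have a fitted effect of over 50% in size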
BRCA1 expr up = BRCA1 expression activation | AID 624202 | Potency, µM (top dose mostly 46.1 µM), actives largely listed as activators | MCF7-BRCA1-FFLuc reporter, luminescence, 48 h; response scale: scaled: vehicle 0%, 10 µM genistein 100% | hit rate 1.1% among 380,000; note: nearly all actives have a fitted effect of over 80% in size
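48 h compound treatment of MCF7-BRCA1-FFLuc cells (phenol-red free MEM, 37 °C), then 15 min with luciferase substrate and luminescence imaging.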
ELG1 DNA repair = blocks ELG1-dependent DNA repair in HEK293T cells; Potency, µM (highest dose often 46.1 µM), actives largely listed as inhibitors; AID 504467; HEK293T ELG1-luciferase reporter, luminescence, 16 h; DNA damage induced by 5-fluorouridine; hit rate 2.3% among 330,000; note: nearly all actives have a fitted effect of over 55% in size
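Cells (2,000 per well) received 5-fluorouridine plus test compound or DMSO and were incubated 16 hr at 37 °C, 5% CO2. Luciferase activity was read by luminescence 30 min after ONE-Glo addition; signal suppression marked inhibition of damage-induced ELG1 function.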
p53 reactivation = restores transcriptional activity of mutant p53 | H1299 p53-A138V BP100-luciferase reporter, luminescence, 24 h | Potency, µM (highest dose often 92.2 µM), most hits filed as activators | hit rate 0.063% among 320,000; note: nearly all actives have a fitted effect of over 45% in size
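p53-null H1299 cells stably carrying temperature-sensitive p53-A138V and a BP100-luciferase reporter were pinned with compounds (4-point, 1:5 series) and held 24 hrs at 37 deg C. Luminescence was read 10 min after detection reagent.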
RORg inh = inhibitors of mouse ROR gamma transcriptional activity. P51450. Drosophila S2 Gal4-RORgamma UAS-luciferase reporter, 20 h. Potency, µM (doses to about 53.6 µM), most hits filed as inhibitors. hit rate 5.4% among 310,000; note: nearly all actives have a fitted effect of over 60% in size
Target sequence (P51450 whole entry, looked up, the tested form may be a part): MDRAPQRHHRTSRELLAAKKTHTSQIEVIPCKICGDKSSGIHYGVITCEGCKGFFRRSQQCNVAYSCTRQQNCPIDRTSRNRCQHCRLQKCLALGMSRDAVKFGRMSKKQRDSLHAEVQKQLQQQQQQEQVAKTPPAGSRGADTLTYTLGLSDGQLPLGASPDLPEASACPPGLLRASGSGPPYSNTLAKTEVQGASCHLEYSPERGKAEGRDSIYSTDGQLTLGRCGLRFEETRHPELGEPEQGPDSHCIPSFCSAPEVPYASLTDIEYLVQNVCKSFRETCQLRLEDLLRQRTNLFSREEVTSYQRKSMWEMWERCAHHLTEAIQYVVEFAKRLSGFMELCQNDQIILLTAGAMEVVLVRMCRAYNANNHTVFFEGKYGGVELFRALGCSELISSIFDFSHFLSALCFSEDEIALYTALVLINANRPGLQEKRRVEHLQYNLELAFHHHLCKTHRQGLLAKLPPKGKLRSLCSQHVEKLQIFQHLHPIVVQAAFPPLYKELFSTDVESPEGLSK
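Drosophila Schneider cells stably carrying a metallothionein-driven Gal4 DBD–ROR gamma fusion and a UAS-Photinus luciferase reporter were exposed to compound for 1 hr, then induced with copper sulfate (700 uM final) for 20 hr at ambient temperature before luminescence reading.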
Giardia kill = Giardia lamblia killing; hit rate 0.15% among 340,000; activity change, % at 7.66 µM, hits read low; Giardia lamblia trophozoite viability; in the data active = activity change below about -80%; inconclusive = between about -30% and that limit;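 note: parasites exposed to compound for two days anaerobically before the ATP read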
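Killing of trophozoites was scored by loss of ATP luminescence after a 48 hrs anaerobic exposure to compounds at 37 deg C, using 100 cells per well.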
Of the large screens only hits and unclear results are named; the others gave an inactive call. Only some compounds are listed: those with a hit (about 7.6% of all), similar ones and a draw of the others. Unless noted, calls come from the whole dose curve; as a rule, active = well fitted curve in the direction sought with a large enough effect; inconclusive = small, poorly fitted or top-dose-only effect, or another doubt; inactive = no such curve, though single readings can be large; an effect the other way counts as inactive or inconclusive.

CC(C)c1nc2oc3c(NCC4CCCO4)ncnc3c2c2c1CCC2 (centres undefined)	ELG1 DNA repair 16µM
CCc1nc2ccc(C(=O)NCCNC(C)=O)cn2c1N(CC)CCOC	none (no result: VP16 counter, ELG1 DNA repair, p53 reactivation, RORg inh, Giardia kill)
O=C(Nc1ccc(N2CCN(C(=O)c3cccs3)CC2)c(Cl)c1)c1cccnc1	ELG1 DNA repair 6.51µM
C=CCn1c(SCc2c(F)c(F)c(F)c(F)c2F)nc(O)cc1=O	none
CCOC(=O)Cc1cc(=O)n2[nH]c(-c3ccccc3)c(-c3ccccc3)c2n1	RORg inh inconclusive
O=[N+]([O-])c1ccc(OCc2n[nH]c(=S)n2-c2ccccc2)cc1	VP16 counter inconclusive, RORg inh 0.32µM
CCOc1ccc(NC(=O)C(=O)NCCN2CCN(C(=O)c3ccc(C)cc3)CC2)cc1	none
CC(=O)N(C)c1ccc(OCC(O)Cn2c(C)nc3ccccc32)cc1 (centres undefined)	VP16 counter 16µM, ELG1 DNA repair 9.2µM
CC(Oc1ccc(Cl)cc1Cl)C(=O)NC(=S)N1CCc2ccccc21 (centres undefined)	VP16 counter 0.89µM, RORg inh 0.71µM
Oc1c(C=C2N=c3ccccc3=N2)sc(=S)n1-c1ccc(F)cc1	VP16 counter 13µM, RORg inh inconclusive
COCCN(C(=O)CNC(=O)c1cccs1)C(C(=O)NC1CCCC1)c1cccs1 (centres undefined)	none
Cc1ccc(S/C=C\C(=O)c2ccccc2)cc1	VP16 counter 14µM, ELG1 DNA repair inconclusive, p53 reactivation inconclusive
Cc1ccccc1NC(=S)c1nc2ccccc2[nH]1	VP16 counter inconclusive, ELG1 DNA repair inconclusive, p53 reactivation inconclusive, RORg inh inconclusive
Cc1cccc(C)c1NC(=O)CS(=O)CC(=O)NC1CCCc2ccccc21 (centres undefined)	none
COCc1nc2oc3ccc(F)cc3c(=O)c2cc1C(=O)OC	BRCA1 expr up 3.98µM, ELG1 DNA repair inconclusive
O=c1[nH]c2ccccc2nc1/C=C/c1ccc(F)cc1	ELG1 DNA repair inconclusive
CC(C)CNc1nc(NC(C)(C)C)nc(Oc2ccc(=O)[nH]n2)n1	none
O=C(c1nc2ccc(Cl)cn2c1CNCC[C@@H]1C[C@@H]2C=C[C@H]1C2)N1CCCCCCC1	ELG1 DNA repair inconclusive
O=C(CNc1ccccc1)N/N=C/c1c(O)ccc2ccccc12	VP16 counter 2.8µM, ELG1 DNA repair inconclusive, RORg inh 1.6µM
COc1ccc2nc(/C=N/NC(=O)CCCCCNC(=O)OC(C)(C)C)ccc2c1	ELG1 DNA repair inconclusive
S=c1[nH]nc(COc2cccc(Cl)c2)n1Cc1ccccc1	VP16 counter inconclusive, ELG1 DNA repair inconclusive, RORg inh 1.4µM, Giardia kill inconclusive
COc1ccc(CCNCC(O)COc2cccc(C(C)=O)c2)cc1OC (centres undefined)	ELG1 DNA repair inconclusive
c1ccc(CSCc2cn3ccsc3n2)cc1	BRCA1 expr up 8.9µM, ELG1 DNA repair inconclusive, p53 reactivation inconclusive
CCn1c(COc2ccc3c(c2)OCO3)nnc1SCC(=O)c1ccccc1	VP16 counter 13µM, ELG1 DNA repair inconclusive
Cc1cc(CC(C)C)n(-c2nc3ccccc3c(=O)n2OCc2ccccc2)n1	VP16 counter inconclusive, RORg inh 1.6µM
C=CCn1c(Cc2ccc(OC(C)C)c(Cl)c2)nnc1SCC(N)=O	none
CN1CCN(C(c2ccc(C(F)(F)F)cc2)c2cc(Cl)c3cccnc3c2O)CC1 (centres undefined)	VP16 counter 0.89µM, ELG1 DNA repair inconclusive, p53 reactivation inconclusive, RORg inh 0.4µM (no result: BRCA1 expr up, Giardia kill)
Cc1cc(C)c2c(N)c(C(=O)NN)sc2n1	ELG1 DNA repair inconclusive, RORg inh inconclusive
COc1ccc(N2CCN(C(=O)c3ccc(NS(=O)(=O)c4cccs4)cc3)CC2)cc1	ELG1 DNA repair inconclusive, RORg inh inconclusive
O=C(Nc1ccc2[nH]ccc2c1)c1ccc(F)cc1	VP16 counter inconclusive, BRCA1 expr up inconclusive, ELG1 DNA repair inconclusive, RORg inh 11µM, Giardia kill -83
Cc1ccccc1NC(=S)NNC(=O)c1ccco1	ELG1 DNA repair inconclusive (no result: VP16 counter, p53 reactivation, RORg inh)
Cc1ccc(C(=O)NC(=S)Nc2ccc3c(c2)OCCO3)c(C)c1	VP16 counter inconclusive, ELG1 DNA repair inconclusive, RORg inh 4.47µM
O=C(CN(C(=O)CSc1nc2ccccc2o1)c1ccccc1)NC1CCCCC1	none
Cc1c([N+](=O)[O-])cc(N2C(=O)C=CC2=O)cc1[N+](=O)[O-]	none (no result: VP16 counter, ELG1 DNA repair, p53 reactivation, RORg inh)
O=C(N/N=C/c1c(O)n(-c2ccc(Cl)cn2)c(=O)c2ccccc12)C1CC1	VP16 counter 7.94µM, RORg inh 5.62µM
CCCn1c(C)cc(=O)c2cc(NC(=O)c3ccccn3)ccc21	ELG1 DNA repair 16µM
NC(=O)CSc1nnc(-c2ccco2)n1-c1ccc(F)cc1	none (no result: VP16 counter, ELG1 DNA repair, p53 reactivation, RORg inh, Giardia kill)
COc1cccc(/C(C)=N/N=C(\C)c2cccc(OC)c2)c1	BRCA1 expr up 3.16µM, ELG1 DNA repair inconclusive, RORg inh inconclusive (no result: p53 reactivation)
O=C(O)c1cc2cc(Cl)ccc2oc1=O	RORg inh inconclusive
O=C1COc2ccc(C(=O)COC(=O)COc3ccccc3[N+](=O)[O-])cc2N1	none
O=C(N/N=C\c1cn(-c2ccccc2)nc1-c1ccccc1)c1ccc2c(c1)OCO2	VP16 counter inconclusive, ELG1 DNA repair inconclusive, RORg inh 1.8µM
CC(C)[C@H]1CN(C)CCN1Cc1cn(C)nc1-c1cccc(Cl)c1	none
COC(=O)c1cc(S(=O)(=O)N2CCOCC2)c(Cl)cc1N1CCOCC1	none
Cc1[nH]n(-c2ccccc2)c(=O)c1N=Nc1ccccc1O	VP16 counter 4.5µM, ELG1 DNA repair inconclusive, RORg inh 2µM
S=c1[nH]nc(-c2cccnc2)n1-c1ccccc1	VP16 counter inconclusive, RORg inh 7.9µM
O=C(CCCc1ccccc1)NCCC1=CCCCC1	BRCA1 expr up 3.16µM
COc1ccc(C)cc1NC(=O)c1sc2ncnc(N3CCN(c4ccccn4)CC3)c2c1C	ELG1 DNA repair 6.51µM
COc1cccc(-c2ccc(SCc3ccccn3)nn2)c1	VP16 counter inconclusive, BRCA1 expr up 5µM, ELG1 DNA repair inconclusive
CCOC(=O)C1=CCC2C(=O)N(CC)C(=O)C12 (centres undefined)	none (no result: VP16 counter, ELG1 DNA repair, p53 reactivation, RORg inh, Giardia kill)
